Assay outcomes as filed in PubChem BioAssay.
In the library only some 8.1% were active in any assay of this set; here they are far more common.
Epigenetic derep = epigenetic control regulation, reporter derepression; murine LDR cells, GFP reporter derepression, 30 h; Potency, µM (top dose mostly 53.9 µM), inactives show at the highest dose GFP activation, most hits filed as activators; 280,000 compounds, 0.2% hits; note: % of control where 0% means no effect; nearly all actives have a fitted effect of over 60% in size
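GFP-positive cell count by laser-scanning cytometry (objects 20–120 um) after 30 h, 37 C compound exposure of murine LDR cells; reporter is CMV-GFP integrated at a silenced locus, inducible by HDAC or DNMT inhibitors.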
Sfp PPTase inh = Sfp phosphopantetheinyl transferase inhibition; Biochemical Sfp PPTase activity, qHTS; Potency, µM, for inactives: largest response in the series, negative = inhibition, actives largely listed as inhibitors; 310,000 compounds, 3.5% hits; AID 1490;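 note: the enzyme is Sfp with the accession as filed and its product quenches rhodamine fluorescence; 0% = enzyme reaction without inhibitor and -100% = no enzyme wells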
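Reaction rates are the 30-min fluorescence difference (ex 525, em 598 nm) in wells containing 15 nM Sfp, 5 uM rhodamine-CoA and 12.5 uM BHQ-2-YbbR at pH 7.6 with 10 mM MgCl2.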
RORg inh = ROR gamma (mouse) transcription inhibition; AID 2551; 310,000 compounds, 5.4% hits; Drosophila S2 Gal4-RORgamma UAS-luciferase reporter, 20 h; Potency, µM (highest dose often 53.6 µM), for the others: at the highest dose activity change, negative = inhibition, hits mostly inhibitors; note: % is set by controls: 0 for no effect and ±100 for the full control effect; nearly all actives have a fitted effect of over 60% in size
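Stable Schneider cell line, Gal4 DNA-binding domain fused to ROR gamma, UAS-luciferase. Cmpd 1 hr RT → CuSO4 700 uM final → 20 hr RT → luciferase reagent 10 min → luminescence.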
PINK1 modulator = changes PINK1 expression. Potency, µM (doses to about 76.6 µM), for inactives: at the highest dose activation (PINK1 increase), most hits filed as activators. PINK1 immunofluorescence, high-content cytometry, 24 h. 410,000 compounds, 0.2% hits. AID 624263; active = well fitted activation curve with a large enough effect; inconclusive = small, poorly fitted or top-dose-only effect; cell line not stated here; note: % of control where 0% means no effect; nearly all actives have a fitted effect of over 65% in size
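Readout is PINK1 immunofluorescence, quantified alongside mitochondrial, cell and nuclear markers by laser-scanning microplate cytometry. Cells from a stable line were exposed to compound titrations (5 concentrations) for 24 hours, with CCCP controls.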
ClpP mod = qHTS Assay for Activators of ClpP; purified B. subtilis ClpP, FRET peptide cleavage, 20 min; Potency, µM (series often up to 57.5 µM), without a hit: at the highest dose activity change, negative = active; 340,000 compounds, 1.9% hits; AID 651965, 2013; active = well fitted falling curve with a large enough effect; inconclusive = small, poorly fitted or top-dose-only effect; inactive = no such curve, though single readings can be large or run the other way; note: the source files actives as falling curves though it sought activators and does not explain the sign; nearly all actives have a fitted effect of over 65% in size
Target sequence (P80244 whole entry, looked up): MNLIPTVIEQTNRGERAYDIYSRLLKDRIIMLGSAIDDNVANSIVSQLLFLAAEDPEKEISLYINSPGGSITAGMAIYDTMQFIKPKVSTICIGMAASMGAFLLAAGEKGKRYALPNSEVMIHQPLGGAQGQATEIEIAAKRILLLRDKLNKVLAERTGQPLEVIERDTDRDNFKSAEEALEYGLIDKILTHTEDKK
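Buffer: 100 mM Tris/HCl pH8, 100 mM KCl, 0.05% low protease BSA, 2.5% glycerol, 0.01% Tween-20. ClpP 10 microg/mL final; 20 min RT; delta FRET normalized to ADEP and DMSO controls.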
VP16 counter = counter-screen for ROR gamma inhibitors: Gal4-VP16 reporter; AID 2546; Drosophila S2 Gal4-VP16 UAS-luciferase, luminescence, 20 h; Potency, µM (highest dose often 53.6 µM), for inactives: at the top dose activity, negative = inhibition, hits mostly inhibitors; 310,000 compounds, 3.5% hits;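 note: Gal4-VP16 expression switched on by copper sulfate through the metallothionein promoter; % is set by controls: 0 for no effect and ±100 for the full control effect; nearly all actives have a fitted effect of over 50% in size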
Numbers without * were called inactive; ? = inconclusive; / = not tested or not shown; [ ] = remark or other dose. Unless noted, calls come from the whole dose curve; as a rule, active = well fitted curve in the direction sought with a large enough effect; inconclusive = small, poorly fitted or top-dose-only effect, or another doubt; inactive = no such curve, though single readings can be large; an effect the other way counts as inactive or inconclusive. Potency is the fitted concentration of half-maximal effect.

SMILES	Epigenetic derep	Sfp PPTase inh	RORg inh	PINK1 modulator	ClpP mod	VP16 counter
Cc1ccccc1C(=O)Nc1nnc(-c2cccnc2)o1	-1%	-12%	3.2µM*	0%	/	5µM*
CN1CCN(S(=O)(=O)c2ccc(NC(=S)NC(=O)C3CCC3)cc2)CC1	-2%	0%	-6%	-2%	1%	-2%
CCOC(=O)COc1ccc([N+](=O)[O-])cc1-c1ccnc2cc(-c3ccc(Cl)cc3)nn12	10%	/	/	1%	-1%	/
O=C(Oc1c(CN2CCOCC2)cc(Cl)c2cccnc12)c1ccccc1	18%	-6%	1.8µM*	-1%	/	5µM*
CCCCn1c(=O)c(-[n+]2ccccc2)c([O-])c2ccccc21	3%	14µM*	11µM*	2%	2%	-22%
COc1ccc(-c2cc3nc4c(c(=O)n3[nH]2)CCC4)cc1	-1%	16%	16%	8%	22µM*	-1%
C#CCN(Cc1ccc(OC)cc1)S(=O)(=O)C=C	/	/	/	/	0%	/
CCCSC1=N/C(=C\c2ccc([N+](=O)[O-])o2)C(=O)S1	0%	40µM*	2%	2%	0%	17%
CSc1cccc(NC(=O)c2ccc3c(c2)CCCN3S(C)(=O)=O)c1	3%	/	/	-1%	-27%	/
COC(=O)C1=C(C)NC2=C(C(=O)C(C(=O)OC)C(c3ccc(OC)cc3)C2)C1c1ccccn1 (stereo unspecified)	0%	-4%	-38%	1%	?	-2%
CCCCCC(=O)NNC(=O)c1ccc(-c2ccccc2)cc1	-1%	-3%	6%	1%[38.3 µM]	-3%	0%
COc1ccc(CCC(=O)N(C)CC(=O)Nc2ccc(N3CCOCC3)cc2)cc1	2%	27%	-5%	0%	/	-7%
C/C(N)=C(/C#N)C(=O)COC(=O)CCSc1ccccc1Cl	1%	-26%	11µM*	1%	0%	?
Cc1cnc2c(C)cccc2c1C	/	/	/	/	-12%	/
CCOc1ccc(-c2n[nH]c(C)c2Oc2ccc(OC)cc2)c(O)c1	2%	7%	2.2µM*	9%	-5%	5µM*
Cc1ccc2nc(C)c(C(=O)NN=C3CCCCCC3)n2c1	5%	3%	13µM*	5%	-4%	-25%
Cc1ccnc(N2C(=O)c3cccc4c([N+](=O)[O-])ccc(c34)C2=O)c1	?	-9%	6.3µM*	-3%[38.3 µM]	0%	0%[0.365 µM]
CC(=O)CSc1ccc(-c2nc3cc(C)c(C)cc3[nH]2)cn1	-1%	21%	-8%	-2%	/	1%
COc1ccc(C(=O)Cc2ccccc2)cc1OC	7%	5%	-2%	7%	0%	5%
Cc1ccc(NC(=O)c2nc(S(C)(=O)=O)ncc2N(Cc2ccccc2)Cc2ccco2)c(C)c1	-3%	/	/	2%	-2%	/
CC(C)CCOc1ccc(Cn2c(=O)oc3ccccc32)cc1	-6%	/	/	-1%	2%	/
CCN1C(=S)N[C@@H](c2ccccc2)C(C(=O)OC)=C1C	/	11%	3.2µM*	0%	1%	?
S=C(Nc1ccc(Cl)c(Cl)c1)NN1CCOCC1	0%	15%	7.9µM*	6%	2%	10µM*
O=C(O)c1ccc(NC(=O)c2cccc(C(=O)Nc3ccc(C(=O)O)cc3)n2)cc1	/	-6%	4%	1%	1%	-2%
CC(C)N=C1NN=C(c2cccs2)CS1	1%	-21%	13µM*	-2%	/	-22%
O/N=C1/CCc2nonc2/C1=N/O	0%	50µM*	-14%	-2%	-6%	-2%
Cc1nc(N2CCOCC2)c2nc(-c3ccccc3)n(CCCN(C)C)c2n1	0%	35%	-2%	/	/	-8%
CCC(=O)N1CCc2cc(Br)cc(S(=O)(=O)CCC(=O)NCc3cccc(OC)c3)c21	0%	/	/	0%	-2%	/
S=c1nc(C2CCCCC2)[nH]c2ccccc12	1%	24%	0.63µM*	4%	/	8.9µM*
Cc1ccc(S/C=C\C(=O)c2ccccc2)cc1	3%	-3%	-13%	13µM*	-2%	14µM*
